Source: PubChem BioAssay (EPA / NIEHS)
Results filed as inconclusive are left out. Active and inactive are the calls of the source. Rule for the calls, unless noted: active = hit-call score of the fitted dose curve at least 0.9, where 1 is the maximum; inconclusive = response in the unintended direction; inactive = score below 0.9.

Columns and labels:
[1] = target: human AMP-activated Protein Kinase, alpha 1 (AMPKa1), PRKAA1 (gene 5562) (UniProt Q13131); assay: NVS_ENZ_hAMPKa1: NovaScreen (NVS) Enzymatic Assay for human AMP-activated Protein Kinase, alpha 1 (AMPKa1) (AID 2283130)
In short: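 Recombinant human AMPKα1 activity was measured cell-free by fluorescent substrate conversion with electrophoretic mobility-shift separation, 1 h after dosing. Duplicate single-point screening was at 25 uM; actives (≥30% inhibition) were retested in concentration-response up to 50 uM.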

[2] = target: human Aurora Kinase A - serine/threonine-protein Kinase 6 (AurA), AURKA (gene 6790) (UniProt O14965); assay: NVS_ENZ_hAurA: NovaScreen (NVS) Enzymatic Assay for human Aurora Kinase A - serine/threonine-protein Kinase 6 (AurA) (AID 2283142)
In short: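 Cell-free enzymatic assay with human Aurora A, 1 hour after dosing. Fluorescent substrate turnover detected after electrophoretic mobility shift separation of substrate and product. Screened at 25 uM, actives retested in concentration-response up to 50 uM.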

[3] = target: human MET Proto-Oncogene, Receptor Tyrosine Kinase (MET), MET (gene 4233) (UniProt P08581); assay: NVS_ENZ_hMet: NovaScreen (NVS) Enzymatic Assay for human MET Proto-Oncogene, Receptor Tyrosine Kinase (MET) (AID 2283180)
In short: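 Cell-free MET kinase assay using recombinant protein and fluorescent substrate, with mobility-shift separation; read 1 h after dosing. Primary duplicate at 25 uM; actives in singleton concentration-response to 50 uM maximum. Signal loss versus DMSO.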

[4] = target: human p21 Activated Kinase 4 (PAK4), PAK4 (gene 10298) (UniProt O96013); assay: NVS_ENZ_hPAK4: NovaScreen (NVS) Enzymatic Assay for human p21 Activated Kinase 4 (PAK4) (AID 2283189)
In short: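 Cell-free recombinant human PAK4 activity assay; fluorescent substrate and product separated by electrophoretic mobility shift, read 1 h after dosing. Initially tested in duplicate at 25 uM, relative to DMSO baseline.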

[5] = target: human Raf-1 Proto-Oncogene, serine/threonine Kinase (RAF1), RAF1 (gene 5894) (UniProt P04049); assay: NVS_ENZ_hRAF1: NovaScreen (NVS) Enzymatic Assay for human Raf-1 Proto-Oncogene, serine/threonine Kinase (RAF1) (AID 2283216)
In short: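 Cell-free recombinant kinase with specific fluorescent substrate, product separated by electrophoretic mobility shift; read 1 h after dosing. Primary screen at 25 uM in duplicate; hits then run in concentration-response up to 50 uM, fitted as loss of signal versus DMSO.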

[6] = target: human Tyrosine Protein Kinase Receptor Tie-2 (Tie2), TEK (gene 7010) (UniProt Q02763); assay: NVS_ENZ_hTie2: NovaScreen (NVS) Enzymatic Assay for human Tyrosine Protein Kinase Receptor Tie-2 (Tie2) (AID 2283225)
In short: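 Recombinant human Tie2 kinase activity was read cell-free by fluorescence with electrophoretic mobility shift, 1 hour after dosing. The screen used 25 uM in duplicate, then concentration-response up to 50 uM. Signal loss was scored against DMSO.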

[7] = target: rat Monoamine Oxidase, MAO-B, Central (MAOBC), Maob (gene 25750) (UniProt P19643); assay: NVS_ENZ_rMAOBC: NovaScreen (NVS) Enzymatic Assay for rat Monoamine Oxidase, MAO-B, Central (MAOBC) (AID 2283238)
In short: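 MAO-B activity in rat brain tissue preparation, cell-free, measured radiometrically by scintillation counting 1.17 h after dosing. Screened in duplicate at 25 uM; actives then in concentration-response up to 50 uM. Loss of signal versus DMSO scored.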

[8] = CCTE_Harrill_HTTr_Apoptosis_PRF_DMEM_12hr: (Pilot) CCTE's 12-hour Apoptosis Assessment for the High-Throughput Transcriptomics (HTTr) Platform, in MCF-7 cells cultured in phenol red-free DMEM + 10% charcoal-stripped fetal bovine serum, Harrill Lab (AID 2283985; active = hit-call score of the fitted dose curve at least 0.9, where 1 is the maximum; inactive = score below 0.9)
In short: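 MCF-7 cells in phenol red-free DMEM with 10% charcoal-stripped FBS, eight-point dilution series, 12 h exposure. Caspase-3/7 activation imaged by high content imaging with CellEvent Green reagent; bidirectional fit vs DMSO.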

[9] = target: human Ephrin type-A Receptor 2 (EphA2), EPHA2 (gene 1969) (UniProt P29317); assay: NVS_ENZ_hEphA2: NovaScreen (NVS) Enzymatic Assay for human Ephrin type-A Receptor 2 (EphA2) (AID 2283155)
In short: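 Cell-free recombinant EphA2 kinase with specific substrate, 1 h, fluorescence with electrophoretic mobility-shift separation of substrate and product. Primary screen at 25 uM in duplicate; hits retested in singleton concentration-response up to 50 uM, referenced to DMSO.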

[10] = target: human Fibroblast Growth Factor Receptor 1 (FGFR1), FGFR1 (gene 2260) (UniProt P11362); assay: NVS_ENZ_hFGFR1: NovaScreen (NVS) Enzymatic Assay for human Fibroblast Growth Factor Receptor 1 (FGFR1) (AID 2283159)
In short: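 Cell-free recombinant kinase with fluorescent substrate, product separated by electrophoretic mobility shift; read 1 hour after dosing, loss of signal relative to DMSO. Initial screen in duplicate at 25 uM, actives followed in concentration series.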

[11] = target: human Protein Tyrosine Phosphatase Receptor Type C (PTPRC), PTPRC (gene 5788) (UniProt P08575); assay: NVS_ENZ_hPTPRC: NovaScreen (NVS) Enzymatic Assay for human Protein Tyrosine Phosphatase Receptor Type C (PTPRC) (AID 2283212)
In short: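 Yeast-extracted human PTPRC used in a cell-free colorimetric enzyme activity read-out, 1 h after dosing. Primary screen in duplicate at 25 uM; actives rerun in concentration-response up to 50 uM, DMSO as baseline.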

[12] = target: Norway rat Vesicular Monoamine Transporter (VMAT2), neurotransmitter transporter, Slc18a2 (gene 25549) (UniProt Q01827); assay: NVS_TR_rVMAT2: NovaScreen (NVS) Transporter Assay for Norway rat Vesicular Monoamine Transporter (VMAT2), neurotransmitter transporter (AID 2283376);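 note: actives lower the bound radioligand signal below the DMSO level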
In short: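 Radioligand displacement binding on rat forebrain tissue preparation, filter-based scintillation read-out 1 hour after dosing. Primary screen in duplicate at 25 uM, then concentration series for actives; loss of signal versus DMSO.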

[13] = target: human Mitogen-Activated Protein Kinase 1 (MAPK 1), MAPK1 (gene 5594) (UniProt P28482); assay: NVS_ENZ_hMAPK1: NovaScreen (NVS) Enzymatic Assay for human Mitogen-Activated Protein Kinase 1 (MAPK 1) (AID 2283175)
In short: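 Cell-free recombinant human MAPK1 enzymatic assay, fluorescence/electrophoretic mobility shift read at 1 h; loss of signal vs DMSO. Primary screen in duplicate at 25 uM; actives (e.g. ≥30% inhibition) run as concentration-response up to 50 uM.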

[14] = target: human Phosphatase and Tensin Homolog (PTEN), PTEN (gene 5728) (UniProt P60484); assay: NVS_ENZ_hPTEN: NovaScreen (NVS) Enzymatic Assay for human Phosphatase and Tensin Homolog (PTEN) (AID 2283203)
In short: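 Cell-free recombinant human PTEN with fluorescent substrate; product separated by electrophoretic mobility shift and read by fluorescence 1 h after dosing. Primary screen in duplicate at 25 uM, actives followed in concentration series versus DMSO.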

[15] = target: Bile acid receptor (Homo sapiens) (UniProt Q96RI1); assay: NVS_NR_hFXR_Agonist: NovaScreen (NVS) Nuclear Receptor Binding Assay for human Farnesoid X Receptor Agonism (FXR) (AID 2283347)
In short: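 Cell-free TR-FRET binding assay with extracted human FXR protein, agonist format, read 1 h after dosing. Primary screen at 25 uM single concentration in duplicate, actives retested in concentration series; gain of signal versus DMSO.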

human AMP-activated Protein Kinase, alpha 1 (AMPKa1), PRKAA1 (gene 5562), sequence (Q13131 whole entry, looked up): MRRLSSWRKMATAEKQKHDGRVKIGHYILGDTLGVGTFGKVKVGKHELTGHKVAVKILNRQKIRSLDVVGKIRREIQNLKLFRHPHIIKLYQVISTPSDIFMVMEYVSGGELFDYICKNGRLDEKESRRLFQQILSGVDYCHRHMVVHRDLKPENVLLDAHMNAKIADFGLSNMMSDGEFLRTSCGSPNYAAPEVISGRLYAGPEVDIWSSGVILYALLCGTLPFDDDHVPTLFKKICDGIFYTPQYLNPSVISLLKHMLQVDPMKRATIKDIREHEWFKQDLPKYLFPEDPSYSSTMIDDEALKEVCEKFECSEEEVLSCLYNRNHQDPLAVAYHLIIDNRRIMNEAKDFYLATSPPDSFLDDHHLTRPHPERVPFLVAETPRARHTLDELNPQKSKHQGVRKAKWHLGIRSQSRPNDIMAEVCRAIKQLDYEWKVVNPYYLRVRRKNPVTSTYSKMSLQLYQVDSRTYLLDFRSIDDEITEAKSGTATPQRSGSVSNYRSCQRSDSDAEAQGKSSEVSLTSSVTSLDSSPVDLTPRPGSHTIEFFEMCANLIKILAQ
human Tyrosine Protein Kinase Receptor Tie-2 (Tie2), TEK (gene 7010), sequence (Q02763 whole entry, looked up): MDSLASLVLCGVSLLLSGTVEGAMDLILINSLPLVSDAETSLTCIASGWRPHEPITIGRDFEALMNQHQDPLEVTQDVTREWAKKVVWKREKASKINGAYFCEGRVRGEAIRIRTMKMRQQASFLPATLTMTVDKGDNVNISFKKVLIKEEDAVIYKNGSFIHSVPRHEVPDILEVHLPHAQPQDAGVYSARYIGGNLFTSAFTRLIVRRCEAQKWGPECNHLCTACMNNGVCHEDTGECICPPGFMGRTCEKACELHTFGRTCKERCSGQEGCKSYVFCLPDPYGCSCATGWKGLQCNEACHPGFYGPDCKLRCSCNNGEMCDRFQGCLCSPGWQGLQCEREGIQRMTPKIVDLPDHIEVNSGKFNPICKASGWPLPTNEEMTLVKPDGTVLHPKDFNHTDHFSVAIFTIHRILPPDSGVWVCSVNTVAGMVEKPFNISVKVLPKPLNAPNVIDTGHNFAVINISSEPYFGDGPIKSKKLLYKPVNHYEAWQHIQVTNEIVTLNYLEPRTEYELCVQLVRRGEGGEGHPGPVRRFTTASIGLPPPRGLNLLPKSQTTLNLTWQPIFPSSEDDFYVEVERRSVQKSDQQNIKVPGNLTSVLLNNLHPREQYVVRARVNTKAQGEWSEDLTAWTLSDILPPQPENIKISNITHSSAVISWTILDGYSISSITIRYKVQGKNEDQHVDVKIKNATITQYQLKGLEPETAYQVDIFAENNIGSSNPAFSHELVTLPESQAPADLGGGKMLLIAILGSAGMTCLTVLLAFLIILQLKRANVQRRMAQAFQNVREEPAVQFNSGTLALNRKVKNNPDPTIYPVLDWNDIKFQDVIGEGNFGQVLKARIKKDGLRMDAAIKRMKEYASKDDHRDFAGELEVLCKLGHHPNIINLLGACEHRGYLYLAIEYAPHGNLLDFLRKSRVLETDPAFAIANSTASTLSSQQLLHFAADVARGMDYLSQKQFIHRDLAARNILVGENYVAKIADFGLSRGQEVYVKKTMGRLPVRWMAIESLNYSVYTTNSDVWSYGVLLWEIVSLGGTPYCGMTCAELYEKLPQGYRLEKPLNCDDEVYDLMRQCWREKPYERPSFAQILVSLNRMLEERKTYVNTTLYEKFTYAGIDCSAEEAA
human p21 Activated Kinase 4 (PAK4), PAK4 (gene 10298), sequence (O96013 whole entry, looked up): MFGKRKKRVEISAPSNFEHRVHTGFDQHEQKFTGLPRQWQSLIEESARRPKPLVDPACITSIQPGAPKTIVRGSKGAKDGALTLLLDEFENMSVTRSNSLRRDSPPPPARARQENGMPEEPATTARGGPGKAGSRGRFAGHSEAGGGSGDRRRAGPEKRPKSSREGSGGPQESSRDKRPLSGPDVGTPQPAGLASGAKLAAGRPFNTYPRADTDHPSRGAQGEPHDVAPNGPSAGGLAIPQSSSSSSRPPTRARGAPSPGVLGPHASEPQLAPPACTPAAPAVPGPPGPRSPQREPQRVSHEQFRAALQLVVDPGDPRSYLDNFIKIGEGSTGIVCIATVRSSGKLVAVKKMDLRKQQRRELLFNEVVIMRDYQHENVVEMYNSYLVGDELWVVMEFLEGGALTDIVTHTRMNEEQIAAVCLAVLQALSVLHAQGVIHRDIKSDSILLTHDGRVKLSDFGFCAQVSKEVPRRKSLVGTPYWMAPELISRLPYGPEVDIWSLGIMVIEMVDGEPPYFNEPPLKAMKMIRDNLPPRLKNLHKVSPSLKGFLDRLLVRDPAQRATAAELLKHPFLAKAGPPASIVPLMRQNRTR
human Aurora Kinase A - serine/threonine-protein Kinase 6 (AurA), AURKA (gene 6790), sequence (O14965 whole entry, looked up): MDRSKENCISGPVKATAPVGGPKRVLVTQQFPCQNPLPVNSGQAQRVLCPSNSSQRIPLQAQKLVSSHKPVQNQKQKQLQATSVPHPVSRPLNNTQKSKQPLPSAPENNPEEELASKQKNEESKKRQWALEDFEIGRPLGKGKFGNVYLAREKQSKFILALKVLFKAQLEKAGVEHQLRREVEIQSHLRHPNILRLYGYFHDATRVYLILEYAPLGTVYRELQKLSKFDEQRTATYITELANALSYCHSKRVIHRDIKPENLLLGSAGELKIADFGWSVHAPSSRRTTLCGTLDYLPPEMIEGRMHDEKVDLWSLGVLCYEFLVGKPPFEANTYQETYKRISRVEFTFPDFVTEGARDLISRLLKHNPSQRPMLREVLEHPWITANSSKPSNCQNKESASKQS
human Raf-1 Proto-Oncogene, serine/threonine Kinase (RAF1), RAF1 (gene 5894), sequence (P04049 whole entry, looked up): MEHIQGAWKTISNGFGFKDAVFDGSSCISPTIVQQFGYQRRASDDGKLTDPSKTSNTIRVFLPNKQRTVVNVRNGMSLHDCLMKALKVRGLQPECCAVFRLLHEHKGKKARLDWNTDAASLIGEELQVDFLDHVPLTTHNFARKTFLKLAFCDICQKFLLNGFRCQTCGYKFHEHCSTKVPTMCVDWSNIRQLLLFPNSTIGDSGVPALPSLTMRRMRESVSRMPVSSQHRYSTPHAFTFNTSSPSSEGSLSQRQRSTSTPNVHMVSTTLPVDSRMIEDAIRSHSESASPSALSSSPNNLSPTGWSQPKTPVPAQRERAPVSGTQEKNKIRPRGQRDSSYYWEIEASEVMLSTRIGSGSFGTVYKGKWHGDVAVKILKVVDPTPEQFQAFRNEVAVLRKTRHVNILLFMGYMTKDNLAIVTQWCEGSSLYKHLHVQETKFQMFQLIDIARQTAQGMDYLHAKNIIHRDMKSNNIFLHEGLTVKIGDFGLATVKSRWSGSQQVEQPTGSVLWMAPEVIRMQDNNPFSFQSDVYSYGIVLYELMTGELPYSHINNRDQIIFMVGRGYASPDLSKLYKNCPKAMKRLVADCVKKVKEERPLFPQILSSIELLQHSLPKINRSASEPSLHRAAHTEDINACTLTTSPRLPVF
human Fibroblast Growth Factor Receptor 1 (FGFR1), FGFR1 (gene 2260), sequence (P11362 whole entry, looked up): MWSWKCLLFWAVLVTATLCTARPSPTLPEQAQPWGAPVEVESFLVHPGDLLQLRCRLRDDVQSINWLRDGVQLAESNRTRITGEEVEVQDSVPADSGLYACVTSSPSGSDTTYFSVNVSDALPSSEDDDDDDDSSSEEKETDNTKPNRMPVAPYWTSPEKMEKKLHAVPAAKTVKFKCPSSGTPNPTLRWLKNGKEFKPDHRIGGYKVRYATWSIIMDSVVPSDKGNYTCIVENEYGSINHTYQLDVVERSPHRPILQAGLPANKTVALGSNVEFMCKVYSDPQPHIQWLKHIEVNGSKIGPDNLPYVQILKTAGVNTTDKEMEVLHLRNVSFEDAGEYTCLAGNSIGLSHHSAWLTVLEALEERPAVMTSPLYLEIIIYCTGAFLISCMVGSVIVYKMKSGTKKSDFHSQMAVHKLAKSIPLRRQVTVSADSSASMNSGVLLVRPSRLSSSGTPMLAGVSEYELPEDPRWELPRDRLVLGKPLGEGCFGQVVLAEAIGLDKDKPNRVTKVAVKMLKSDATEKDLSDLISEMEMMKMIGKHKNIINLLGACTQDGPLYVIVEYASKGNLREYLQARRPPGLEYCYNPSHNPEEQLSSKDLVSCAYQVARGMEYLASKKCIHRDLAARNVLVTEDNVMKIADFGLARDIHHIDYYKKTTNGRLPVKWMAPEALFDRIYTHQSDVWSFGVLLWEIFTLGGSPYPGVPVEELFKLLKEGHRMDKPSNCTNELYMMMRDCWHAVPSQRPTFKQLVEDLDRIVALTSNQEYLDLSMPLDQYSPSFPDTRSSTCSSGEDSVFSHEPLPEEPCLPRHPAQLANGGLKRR
human Mitogen-Activated Protein Kinase 1 (MAPK 1), MAPK1 (gene 5594), sequence (P28482 whole entry, looked up): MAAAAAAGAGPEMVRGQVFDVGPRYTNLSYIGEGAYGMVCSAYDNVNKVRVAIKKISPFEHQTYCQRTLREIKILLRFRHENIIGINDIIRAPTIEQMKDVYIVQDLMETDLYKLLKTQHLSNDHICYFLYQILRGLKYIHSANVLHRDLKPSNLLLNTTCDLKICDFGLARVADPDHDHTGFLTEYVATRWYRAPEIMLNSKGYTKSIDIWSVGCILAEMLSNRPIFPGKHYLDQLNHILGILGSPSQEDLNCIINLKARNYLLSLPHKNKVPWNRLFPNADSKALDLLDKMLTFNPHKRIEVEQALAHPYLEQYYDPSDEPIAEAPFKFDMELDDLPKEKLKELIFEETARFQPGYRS
Norway rat Vesicular Monoamine Transporter (VMAT2), neurotransmitter transporter, Slc18a2 (gene 25549), sequence (Q01827 whole entry, looked up): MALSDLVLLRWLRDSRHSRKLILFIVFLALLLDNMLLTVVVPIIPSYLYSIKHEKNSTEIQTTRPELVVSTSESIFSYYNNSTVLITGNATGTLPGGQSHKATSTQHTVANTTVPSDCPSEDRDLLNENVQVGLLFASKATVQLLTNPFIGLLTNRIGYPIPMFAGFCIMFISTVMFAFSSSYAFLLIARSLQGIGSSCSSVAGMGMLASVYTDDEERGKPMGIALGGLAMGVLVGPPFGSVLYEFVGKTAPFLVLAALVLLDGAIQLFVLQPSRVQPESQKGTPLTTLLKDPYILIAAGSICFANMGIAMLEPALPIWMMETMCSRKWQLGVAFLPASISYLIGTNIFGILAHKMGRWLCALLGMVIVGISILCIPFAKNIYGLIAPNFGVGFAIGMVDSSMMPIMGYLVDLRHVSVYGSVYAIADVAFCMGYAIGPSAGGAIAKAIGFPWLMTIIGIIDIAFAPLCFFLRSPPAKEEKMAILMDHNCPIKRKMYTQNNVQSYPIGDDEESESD

N[C@@H](Cc1cc(I)c(Oc2ccc(O)c(I)c2)c(I)c1)C(=O)O
outcome [1]: inactive | AC50 [2]: 4.51 µM (active) | outcome [3]: inactive | outcome [4]: inactive | outcome [5]: inactive | outcome [6]: inactive | outcome [7]: inactive | outcome [8]: inactive

O=C(NO)C1(NS(=O)(=O)c2ccc(Oc3ccc(F)cc3)cc2)CCOCC1
outcome [1]: inactive | outcome [9]: inactive | outcome [10]: inactive | outcome [3]: inactive | outcome [4]: inactive | outcome [11]: inactive | outcome [6]: inactive | outcome [12]: inactive

CCc1c(C(=O)NN2CCCCC2)nn(-c2ccc(Cl)cc2Cl)c1-c1ccc(Br)cc1
outcome [1]: inactive | outcome [2]: inactive | outcome [10]: inactive | outcome [13]: inactive | outcome [4]: inactive | outcome [14]: inactive | outcome [5]: inactive | outcome [6]: inactive | outcome [15]: inactive
